We go through 7 sequences from publication PMC7862700, “An all-to-all approach to the identification of sequence-specific readers for epigenetic DNA modifications on cytosine”.

Common to all, as to assay: DAPPL (digital affinity profiling via proximity ligation, sequencing); 10 mM Tris-HCl pH 7.5, 50 mM NaCl, 1 mM DTT, 4% glycerol, room temperature, 30 min; GST-TFs on glutathione beads, 16-mer random dsDNA library, 0.1% formaldehyde crosslink after washing; high values mean tight binding
One experiment concerns the target T1, FEV (Homo sapiens, UniProt Q99581 1-238).
T1 sequence: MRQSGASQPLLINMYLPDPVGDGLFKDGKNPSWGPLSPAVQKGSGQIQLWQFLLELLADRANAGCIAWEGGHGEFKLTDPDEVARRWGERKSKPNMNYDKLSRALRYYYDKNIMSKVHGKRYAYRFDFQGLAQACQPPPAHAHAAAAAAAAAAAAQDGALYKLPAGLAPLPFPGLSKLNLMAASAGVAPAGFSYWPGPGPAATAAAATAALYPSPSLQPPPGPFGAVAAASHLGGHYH
Particulars: protein: recombinant; tags: N-terminal GST; dsDNA, one strand shown. The gist of the method: (§1)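 Binding signal is each hexamer's read frequency for a factor divided by its frequency in the tag-only sample. The factors were GST-fused human transcription factors from yeast, captured on glutathione beads, DNA-barcoded and pooled with that sample. Pools were incubated with 200 nmole of a random double-stranded 16-mer DNA library in Tris/NaCl/DTT/glycerol buffer at room temperature for 30 min, then washed, crosslinked with 0.1% formaldehyde, proximity-ligated with BsaI/T4 ligase (1 h, 37 °C), PCR-amplified and sequenced on an Illumina NextSeq500.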

The target in another experiment is ETV5 (Homo sapiens, UniProt P41161 1-510). To be noted: protein: recombinant; tags: N-terminal GST; dsDNA, one strand shown. The gist of the method:
as §1

The target in a further experiment is HSF1 (Homo sapiens, UniProt Q00613 1-529). To be noted: protein: recombinant; tags: N-terminal GST; chain copies: 3; dsDNA, one strand shown. The gist of the method:
as §1

The next experiment addresses T2, SPIC (Homo sapiens, UniProt Q8N5J4 1-248).
T2 sequence: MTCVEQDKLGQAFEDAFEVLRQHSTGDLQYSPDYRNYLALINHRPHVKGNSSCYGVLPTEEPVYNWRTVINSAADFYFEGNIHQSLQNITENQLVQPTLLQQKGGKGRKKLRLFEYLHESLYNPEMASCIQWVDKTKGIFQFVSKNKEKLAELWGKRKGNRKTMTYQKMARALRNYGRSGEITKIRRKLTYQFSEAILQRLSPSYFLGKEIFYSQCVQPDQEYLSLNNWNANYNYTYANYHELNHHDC
Particulars: protein: recombinant; tags: N-terminal GST; dsDNA, one strand shown. The gist of the method: as §1

A further experiment addresses ELF4 (Homo sapiens, UniProt Q99607 1-663). Particulars: protein: recombinant; tags: N-terminal GST; dsDNA, one strand shown. The essentials: as §1
In a further experiment the target is T3, ELK4 (Homo sapiens, UniProt P28324-2 1-405).
T3 sequence: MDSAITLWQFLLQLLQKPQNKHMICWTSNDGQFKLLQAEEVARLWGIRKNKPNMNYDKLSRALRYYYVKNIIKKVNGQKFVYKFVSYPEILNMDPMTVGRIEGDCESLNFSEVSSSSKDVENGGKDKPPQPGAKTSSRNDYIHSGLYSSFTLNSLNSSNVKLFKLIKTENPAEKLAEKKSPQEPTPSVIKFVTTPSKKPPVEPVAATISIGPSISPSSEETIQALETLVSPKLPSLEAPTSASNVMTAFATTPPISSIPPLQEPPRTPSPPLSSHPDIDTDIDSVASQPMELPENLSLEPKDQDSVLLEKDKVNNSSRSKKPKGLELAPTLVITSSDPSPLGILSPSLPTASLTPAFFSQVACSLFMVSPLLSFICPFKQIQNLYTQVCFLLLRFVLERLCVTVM
Particulars: protein: recombinant; tags: N-terminal GST; dsDNA, one strand shown. The essentials:
as §1

The target in another experiment is T4, ELF3 (Homo sapiens, UniProt P78545 1-371).
T4 sequence: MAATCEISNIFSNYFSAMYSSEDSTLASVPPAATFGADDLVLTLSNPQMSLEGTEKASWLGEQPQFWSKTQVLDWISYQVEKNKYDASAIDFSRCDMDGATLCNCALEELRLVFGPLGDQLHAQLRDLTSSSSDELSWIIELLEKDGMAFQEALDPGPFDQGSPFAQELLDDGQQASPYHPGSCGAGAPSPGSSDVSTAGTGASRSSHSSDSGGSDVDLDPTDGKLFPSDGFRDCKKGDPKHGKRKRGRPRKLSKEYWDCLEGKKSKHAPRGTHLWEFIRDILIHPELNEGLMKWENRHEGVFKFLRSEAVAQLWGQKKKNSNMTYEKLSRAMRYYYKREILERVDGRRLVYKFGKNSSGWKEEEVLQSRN
Particulars: protein: recombinant; tags: N-terminal GST; dsDNA, one strand shown. The gist of the method: as §1

The next experiment has as its target CRX (Homo sapiens, UniProt O43186 1-299). To be noted: protein: recombinant; tags: N-terminal GST; dsDNA, one strand shown. The essentials:
as §1

Another experiment deals with ETV1 (Homo sapiens, UniProt P50549 1-477). Particulars: protein: recombinant; tags: N-terminal GST; dsDNA, one strand shown. The gist of the method: as §1
Chain of ETV1 (P50549 whole entry): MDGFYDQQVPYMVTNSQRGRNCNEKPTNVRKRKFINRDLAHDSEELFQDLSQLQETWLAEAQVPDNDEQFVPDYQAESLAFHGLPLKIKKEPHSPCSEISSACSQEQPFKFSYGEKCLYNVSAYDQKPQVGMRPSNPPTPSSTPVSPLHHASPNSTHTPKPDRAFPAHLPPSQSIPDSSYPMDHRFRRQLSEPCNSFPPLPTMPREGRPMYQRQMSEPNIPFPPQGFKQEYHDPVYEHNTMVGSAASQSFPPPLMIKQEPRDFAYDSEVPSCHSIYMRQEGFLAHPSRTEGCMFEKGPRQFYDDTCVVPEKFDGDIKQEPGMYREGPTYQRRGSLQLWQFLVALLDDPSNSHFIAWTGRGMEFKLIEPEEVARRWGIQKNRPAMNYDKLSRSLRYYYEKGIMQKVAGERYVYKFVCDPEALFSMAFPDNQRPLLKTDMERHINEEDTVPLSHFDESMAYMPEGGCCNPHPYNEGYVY

Chain of HSF1 (Q00613 whole entry): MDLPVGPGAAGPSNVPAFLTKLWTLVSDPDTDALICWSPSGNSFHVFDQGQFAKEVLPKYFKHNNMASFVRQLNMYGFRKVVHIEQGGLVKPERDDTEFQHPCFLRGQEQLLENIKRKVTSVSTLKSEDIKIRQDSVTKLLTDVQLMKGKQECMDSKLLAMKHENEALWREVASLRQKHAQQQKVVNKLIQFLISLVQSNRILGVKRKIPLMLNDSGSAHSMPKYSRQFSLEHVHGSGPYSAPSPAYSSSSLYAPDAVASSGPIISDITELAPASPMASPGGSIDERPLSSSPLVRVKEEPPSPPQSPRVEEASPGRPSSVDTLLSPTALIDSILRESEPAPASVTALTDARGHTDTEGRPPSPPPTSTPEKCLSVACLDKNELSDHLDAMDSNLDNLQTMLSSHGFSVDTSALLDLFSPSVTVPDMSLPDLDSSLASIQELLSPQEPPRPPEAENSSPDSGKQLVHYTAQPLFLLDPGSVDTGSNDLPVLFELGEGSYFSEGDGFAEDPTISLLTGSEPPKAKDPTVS
Chain of ETV5 (P41161 whole entry): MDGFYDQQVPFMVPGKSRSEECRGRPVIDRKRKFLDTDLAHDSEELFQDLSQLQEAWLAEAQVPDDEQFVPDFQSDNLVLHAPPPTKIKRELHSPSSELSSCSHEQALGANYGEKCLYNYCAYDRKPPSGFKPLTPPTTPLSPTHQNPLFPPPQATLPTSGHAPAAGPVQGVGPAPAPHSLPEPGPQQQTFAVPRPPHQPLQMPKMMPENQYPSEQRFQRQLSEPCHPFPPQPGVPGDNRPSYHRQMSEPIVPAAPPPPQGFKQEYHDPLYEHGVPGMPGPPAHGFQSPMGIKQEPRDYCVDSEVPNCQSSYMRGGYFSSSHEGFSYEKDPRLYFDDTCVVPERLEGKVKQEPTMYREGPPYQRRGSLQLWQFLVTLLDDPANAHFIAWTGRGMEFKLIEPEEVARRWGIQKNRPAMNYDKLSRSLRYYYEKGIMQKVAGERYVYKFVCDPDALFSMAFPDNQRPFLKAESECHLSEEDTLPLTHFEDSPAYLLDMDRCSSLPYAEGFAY
Chain of ELF4 (Q99607 whole entry): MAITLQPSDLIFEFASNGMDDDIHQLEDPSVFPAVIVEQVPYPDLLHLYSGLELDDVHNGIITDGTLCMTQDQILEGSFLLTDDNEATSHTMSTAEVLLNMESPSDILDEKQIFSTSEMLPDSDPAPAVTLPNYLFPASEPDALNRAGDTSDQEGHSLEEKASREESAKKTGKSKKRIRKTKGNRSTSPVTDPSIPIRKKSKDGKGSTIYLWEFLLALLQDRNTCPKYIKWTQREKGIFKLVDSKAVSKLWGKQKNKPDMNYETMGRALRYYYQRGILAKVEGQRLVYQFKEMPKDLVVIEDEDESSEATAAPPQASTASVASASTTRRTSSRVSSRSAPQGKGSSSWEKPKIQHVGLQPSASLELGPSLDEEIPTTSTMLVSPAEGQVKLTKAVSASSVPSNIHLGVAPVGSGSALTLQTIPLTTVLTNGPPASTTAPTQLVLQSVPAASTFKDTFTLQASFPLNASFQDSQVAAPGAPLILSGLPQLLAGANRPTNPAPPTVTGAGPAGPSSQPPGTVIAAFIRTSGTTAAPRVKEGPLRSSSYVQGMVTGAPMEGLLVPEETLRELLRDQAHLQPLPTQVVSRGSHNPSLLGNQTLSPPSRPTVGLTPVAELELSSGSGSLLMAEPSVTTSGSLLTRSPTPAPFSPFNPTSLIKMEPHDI
Chain of CRX (O43186 whole entry): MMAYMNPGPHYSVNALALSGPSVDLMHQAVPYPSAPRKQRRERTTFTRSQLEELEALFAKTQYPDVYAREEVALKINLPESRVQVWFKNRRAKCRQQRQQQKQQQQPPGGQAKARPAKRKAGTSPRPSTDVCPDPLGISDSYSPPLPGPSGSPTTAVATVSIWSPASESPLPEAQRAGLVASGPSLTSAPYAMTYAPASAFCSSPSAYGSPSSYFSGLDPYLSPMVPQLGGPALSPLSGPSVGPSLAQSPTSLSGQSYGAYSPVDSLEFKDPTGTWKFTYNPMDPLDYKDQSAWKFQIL

Consider AGTTCT, for which the binding signal in the experiment with FEV is 1.1 fold enrichment (6-mer frequency, TF over GST control); with ETV5, 1.12 fold enrichment (6-mer frequency, TF over GST control); with HSF1, 1.92 fold enrichment (6-mer frequency, TF over GST control); with SPIC, 1.1 fold enrichment (6-mer frequency, TF over GST control); in the experiment with ELF4, 1.13 fold enrichment (6-mer frequency, TF over GST control); in the experiment with ELK4, 1.2 fold enrichment (6-mer frequency, TF over GST control). For the same sequence, the binding signal in the experiment with ELF3 was 1.17 fold enrichment (6-mer frequency, TF over GST control); in the experiment with CRX, 1.19 fold enrichment (6-mer frequency, TF over GST control); in the experiment with ETV1 it was 1.03 fold enrichment (6-mer frequency, TF over GST control).

Take ATCAGC: the binding signal is 1.01 fold enrichment (6-mer frequency, TF over GST control) in the experiment with ETV5; 1.01 fold enrichment (6-mer frequency, TF over GST control) with HSF1; 1 fold enrichment (6-mer frequency, TF over GST control) in the experiment with SPIC; 1.02 fold enrichment (6-mer frequency, TF over GST control) in the experiment with ELF4; 1.14 fold enrichment (6-mer frequency, TF over GST control) in the experiment with ELK4; 1.13 fold enrichment (6-mer frequency, TF over GST control) with ELF3. The binding signal with CRX was 1.31 fold enrichment (6-mer frequency, TF over GST control); with ETV1 it was 1.01 fold enrichment (6-mer frequency, TF over GST control).

For the sequence GCTTTT, the binding signal with FEV is 1.07 fold enrichment (6-mer frequency, TF over GST control); with ETV5 it was 1.09 fold enrichment (6-mer frequency, TF over GST control); in the experiment with HSF1, 1.12 fold enrichment (6-mer frequency, TF over GST control); with SPIC it was 1.12 fold enrichment (6-mer frequency, TF over GST control); with ELF4 it was 1.18 fold enrichment (6-mer frequency, TF over GST control); in the experiment with ELK4, 1.17 fold enrichment (6-mer frequency, TF over GST control). The binding signal with ELF3 was 1.14 fold enrichment (6-mer frequency, TF over GST control); with CRX, 1.32 fold enrichment (6-mer frequency, TF over GST control); with ETV1 it was 1.1 fold enrichment (6-mer frequency, TF over GST control).

AATAGG: the binding signal is 1.13 fold enrichment (6-mer frequency, TF over GST control) with FEV; 1.16 fold enrichment (6-mer frequency, TF over GST control) with ETV5; 1.02 fold enrichment (6-mer frequency, TF over GST control) in the experiment with HSF1; 1.14 fold enrichment (6-mer frequency, TF over GST control) in the experiment with SPIC; 1.04 fold enrichment (6-mer frequency, TF over GST control) with ELF4; 1.08 fold enrichment (6-mer frequency, TF over GST control) in the experiment with ELK4. In addition, the binding signal was 1.09 fold enrichment (6-mer frequency, TF over GST control) with ELF3; 1.21 fold enrichment (6-mer frequency, TF over GST control) with CRX; 1.25 fold enrichment (6-mer frequency, TF over GST control) with ETV1.

Regarding AACCCA, the binding signal with FEV was 1.03 fold enrichment (6-mer frequency, TF over GST control); with ETV5, 1.05 fold enrichment (6-mer frequency, TF over GST control); in the experiment with HSF1 it was 1 fold enrichment (6-mer frequency, TF over GST control); with SPIC, 1.1 fold enrichment (6-mer frequency, TF over GST control); with ELF4, 1.1 fold enrichment (6-mer frequency, TF over GST control); in the experiment with ELK4, 1.08 fold enrichment (6-mer frequency, TF over GST control). Further, the binding signal with ELF3 was 1.04 fold enrichment (6-mer frequency, TF over GST control).

As for TGCTTA, the binding signal is 1.03 fold enrichment (6-mer frequency, TF over GST control) with FEV; 1.09 fold enrichment (6-mer frequency, TF over GST control) with ETV5; 1.33 fold enrichment (6-mer frequency, TF over GST control) in the experiment with HSF1; 1.32 fold enrichment (6-mer frequency, TF over GST control) with SPIC; 1.11 fold enrichment (6-mer frequency, TF over GST control) in the experiment with ELF4; 1.04 fold enrichment (6-mer frequency, TF over GST control) with ELK4. The binding signal with ELF3 is 1.09 fold enrichment (6-mer frequency, TF over GST control); in the experiment with CRX, 1.78 fold enrichment (6-mer frequency, TF over GST control); with ETV1, 1.11 fold enrichment (6-mer frequency, TF over GST control).

Take TAGAAA: the binding signal in the experiment with FEV is 1.04 fold enrichment (6-mer frequency, TF over GST control); with ETV5, 1.03 fold enrichment (6-mer frequency, TF over GST control); in the experiment with HSF1 it was 3.06 fold enrichment (6-mer frequency, TF over GST control); with SPIC, 1.12 fold enrichment (6-mer frequency, TF over GST control); in the experiment with ELF4, 1.1 fold enrichment (6-mer frequency, TF over GST control); with ELK4 it was 1.13 fold enrichment (6-mer frequency, TF over GST control). The binding signal with CRX is 1.58 fold enrichment (6-mer frequency, TF over GST control); in the experiment with ETV1 it was 1.13 fold enrichment (6-mer frequency, TF over GST control).
